Results published in ChEMBL document CHEMBL1961873, “Compounds: GSK PKIS; Assays: Nanosyn kinase panel” (2012).

Experiments:
[1] = target: T1, Ephrin type-B receptor 2 (Homo sapiens) (UniProt P29323); settings: at 1 µM
T1 sequence (whole entry): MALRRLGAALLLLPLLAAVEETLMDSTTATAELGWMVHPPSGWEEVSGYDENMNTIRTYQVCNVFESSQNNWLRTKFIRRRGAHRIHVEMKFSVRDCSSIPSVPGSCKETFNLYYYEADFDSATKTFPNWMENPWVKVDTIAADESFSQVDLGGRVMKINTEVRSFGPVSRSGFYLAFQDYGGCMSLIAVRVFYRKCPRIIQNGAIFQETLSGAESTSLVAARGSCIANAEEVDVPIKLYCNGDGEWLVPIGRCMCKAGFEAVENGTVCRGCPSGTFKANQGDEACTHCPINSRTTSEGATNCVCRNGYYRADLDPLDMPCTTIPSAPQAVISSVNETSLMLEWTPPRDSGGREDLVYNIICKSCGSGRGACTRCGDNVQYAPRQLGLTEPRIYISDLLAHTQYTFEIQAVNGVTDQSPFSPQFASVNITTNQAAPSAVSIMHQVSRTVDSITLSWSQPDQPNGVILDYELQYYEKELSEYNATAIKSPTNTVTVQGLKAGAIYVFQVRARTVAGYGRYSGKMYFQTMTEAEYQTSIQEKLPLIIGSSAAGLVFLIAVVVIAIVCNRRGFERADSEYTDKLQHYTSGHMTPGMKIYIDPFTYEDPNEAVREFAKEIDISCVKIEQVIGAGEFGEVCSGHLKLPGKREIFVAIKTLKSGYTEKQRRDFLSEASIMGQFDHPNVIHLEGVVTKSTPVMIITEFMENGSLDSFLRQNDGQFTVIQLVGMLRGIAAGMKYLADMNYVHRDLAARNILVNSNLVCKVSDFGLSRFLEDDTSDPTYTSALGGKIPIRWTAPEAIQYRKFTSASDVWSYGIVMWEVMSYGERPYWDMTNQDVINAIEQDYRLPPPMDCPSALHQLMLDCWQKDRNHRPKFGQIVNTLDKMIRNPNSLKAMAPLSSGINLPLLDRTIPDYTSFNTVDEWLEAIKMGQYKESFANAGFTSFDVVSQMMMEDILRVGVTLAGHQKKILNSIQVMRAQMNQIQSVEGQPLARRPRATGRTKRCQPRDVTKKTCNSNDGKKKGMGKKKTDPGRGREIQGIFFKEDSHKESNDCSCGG

[2] = target: T2, Ephrin type-B receptor 3 (Homo sapiens) (UniProt P54753); settings: at 0.1 µM
T2 sequence (whole entry): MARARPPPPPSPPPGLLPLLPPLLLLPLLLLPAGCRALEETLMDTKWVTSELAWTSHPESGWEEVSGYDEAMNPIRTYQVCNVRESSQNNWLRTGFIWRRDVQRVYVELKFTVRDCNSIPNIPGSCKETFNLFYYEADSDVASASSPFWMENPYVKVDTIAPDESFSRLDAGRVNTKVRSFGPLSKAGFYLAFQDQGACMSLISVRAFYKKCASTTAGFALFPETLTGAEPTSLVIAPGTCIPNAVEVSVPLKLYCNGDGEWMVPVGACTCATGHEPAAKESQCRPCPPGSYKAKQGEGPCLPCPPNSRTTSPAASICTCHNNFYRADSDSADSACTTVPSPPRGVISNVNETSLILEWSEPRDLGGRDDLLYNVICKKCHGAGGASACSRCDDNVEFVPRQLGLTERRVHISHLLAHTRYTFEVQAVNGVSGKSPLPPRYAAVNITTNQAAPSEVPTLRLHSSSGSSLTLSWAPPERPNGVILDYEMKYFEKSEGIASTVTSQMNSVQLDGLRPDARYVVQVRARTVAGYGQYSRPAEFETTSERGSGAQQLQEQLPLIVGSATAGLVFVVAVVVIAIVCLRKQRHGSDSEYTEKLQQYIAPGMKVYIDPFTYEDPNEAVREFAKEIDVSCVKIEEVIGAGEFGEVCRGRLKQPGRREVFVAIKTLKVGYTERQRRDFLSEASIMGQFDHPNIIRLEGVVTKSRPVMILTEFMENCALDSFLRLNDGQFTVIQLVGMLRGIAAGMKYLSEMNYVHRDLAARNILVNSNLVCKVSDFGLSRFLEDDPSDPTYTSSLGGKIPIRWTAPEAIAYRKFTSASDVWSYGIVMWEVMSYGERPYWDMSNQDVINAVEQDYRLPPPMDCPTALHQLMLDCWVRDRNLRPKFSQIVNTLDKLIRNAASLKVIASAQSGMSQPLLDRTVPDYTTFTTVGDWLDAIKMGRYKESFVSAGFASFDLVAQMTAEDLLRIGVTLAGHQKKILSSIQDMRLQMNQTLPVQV

[3] = target: T2, Ephrin type-B receptor 3 (Homo sapiens); settings: at 1 µM
[4] = target: T3, Ephrin type-B receptor 4 (Homo sapiens) (UniProt P54760); settings: at 0.1 µM
T3 sequence (whole entry): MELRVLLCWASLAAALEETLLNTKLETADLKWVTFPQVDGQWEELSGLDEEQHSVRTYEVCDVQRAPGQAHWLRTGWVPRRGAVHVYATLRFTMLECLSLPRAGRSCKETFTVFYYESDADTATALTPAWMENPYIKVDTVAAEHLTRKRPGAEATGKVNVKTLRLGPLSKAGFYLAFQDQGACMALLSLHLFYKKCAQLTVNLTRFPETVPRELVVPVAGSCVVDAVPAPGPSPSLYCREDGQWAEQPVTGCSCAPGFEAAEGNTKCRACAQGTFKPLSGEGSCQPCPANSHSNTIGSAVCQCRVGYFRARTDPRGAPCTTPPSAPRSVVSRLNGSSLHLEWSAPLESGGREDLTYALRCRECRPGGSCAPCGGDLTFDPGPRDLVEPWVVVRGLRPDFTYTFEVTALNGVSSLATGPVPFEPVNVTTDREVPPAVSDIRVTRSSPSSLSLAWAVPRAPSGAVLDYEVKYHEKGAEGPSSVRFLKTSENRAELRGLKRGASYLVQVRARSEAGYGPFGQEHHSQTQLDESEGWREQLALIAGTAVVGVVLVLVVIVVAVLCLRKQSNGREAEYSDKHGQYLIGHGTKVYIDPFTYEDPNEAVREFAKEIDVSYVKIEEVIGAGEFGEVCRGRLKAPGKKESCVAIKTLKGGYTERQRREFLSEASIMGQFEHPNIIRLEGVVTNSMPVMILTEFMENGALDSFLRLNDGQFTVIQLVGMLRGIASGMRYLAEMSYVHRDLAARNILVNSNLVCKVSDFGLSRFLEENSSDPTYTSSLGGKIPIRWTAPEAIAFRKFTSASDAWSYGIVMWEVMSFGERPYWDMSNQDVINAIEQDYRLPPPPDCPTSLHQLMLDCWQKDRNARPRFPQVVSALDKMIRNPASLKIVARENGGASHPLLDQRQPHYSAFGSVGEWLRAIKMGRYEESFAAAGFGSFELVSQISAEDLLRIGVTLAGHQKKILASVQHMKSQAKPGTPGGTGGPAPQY

[5] = target: T3, Ephrin type-B receptor 4 (Homo sapiens); settings: at 1 µM
[6] = target: Receptor tyrosine-protein kinase erbB-2 (Homo sapiens) (UniProt P04626); settings: at 0.1 µM
Chain of Receptor tyrosine-protein kinase erbB-2 (Homo sapiens) (P04626 whole entry): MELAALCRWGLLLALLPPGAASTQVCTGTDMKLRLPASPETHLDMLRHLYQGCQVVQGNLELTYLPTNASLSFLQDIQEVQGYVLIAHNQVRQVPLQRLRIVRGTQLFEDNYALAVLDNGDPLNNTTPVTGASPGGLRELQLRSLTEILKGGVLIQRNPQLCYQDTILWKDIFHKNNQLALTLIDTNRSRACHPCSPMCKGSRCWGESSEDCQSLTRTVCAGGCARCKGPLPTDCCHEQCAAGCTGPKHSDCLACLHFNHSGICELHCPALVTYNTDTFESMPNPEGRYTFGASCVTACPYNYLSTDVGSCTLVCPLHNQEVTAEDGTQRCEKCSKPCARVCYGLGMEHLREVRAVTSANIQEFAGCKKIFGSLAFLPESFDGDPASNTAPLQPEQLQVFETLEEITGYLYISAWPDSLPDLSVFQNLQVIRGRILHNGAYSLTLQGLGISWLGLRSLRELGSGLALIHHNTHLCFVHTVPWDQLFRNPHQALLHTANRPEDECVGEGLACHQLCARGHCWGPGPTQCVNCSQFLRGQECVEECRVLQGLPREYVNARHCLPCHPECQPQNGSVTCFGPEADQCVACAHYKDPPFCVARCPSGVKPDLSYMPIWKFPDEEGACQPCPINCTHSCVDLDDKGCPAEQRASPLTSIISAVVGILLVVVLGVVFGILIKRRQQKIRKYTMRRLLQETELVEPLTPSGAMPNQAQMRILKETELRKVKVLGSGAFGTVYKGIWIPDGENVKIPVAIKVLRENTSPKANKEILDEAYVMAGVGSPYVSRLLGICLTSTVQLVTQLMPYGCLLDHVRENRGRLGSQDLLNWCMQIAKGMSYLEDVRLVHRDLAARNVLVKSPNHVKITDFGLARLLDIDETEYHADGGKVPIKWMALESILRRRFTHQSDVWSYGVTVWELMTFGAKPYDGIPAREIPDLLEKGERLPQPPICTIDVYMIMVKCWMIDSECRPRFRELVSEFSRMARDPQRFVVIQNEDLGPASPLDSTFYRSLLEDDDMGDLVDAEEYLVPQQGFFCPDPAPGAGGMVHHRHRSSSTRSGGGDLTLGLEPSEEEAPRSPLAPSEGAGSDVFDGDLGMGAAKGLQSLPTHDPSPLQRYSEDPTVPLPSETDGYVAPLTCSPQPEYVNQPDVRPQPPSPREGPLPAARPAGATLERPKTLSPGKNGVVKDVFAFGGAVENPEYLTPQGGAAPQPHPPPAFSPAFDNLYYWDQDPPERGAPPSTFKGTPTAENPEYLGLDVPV

[7] = target: Receptor tyrosine-protein kinase erbB-2 (Homo sapiens) (UniProt P04626); settings: at 1 µM
[8] = target: Receptor tyrosine-protein kinase erbB-4 (Homo sapiens) (UniProt Q15303); settings: at 0.1 µM
Chain of Receptor tyrosine-protein kinase erbB-4 (Homo sapiens) (Q15303 whole entry): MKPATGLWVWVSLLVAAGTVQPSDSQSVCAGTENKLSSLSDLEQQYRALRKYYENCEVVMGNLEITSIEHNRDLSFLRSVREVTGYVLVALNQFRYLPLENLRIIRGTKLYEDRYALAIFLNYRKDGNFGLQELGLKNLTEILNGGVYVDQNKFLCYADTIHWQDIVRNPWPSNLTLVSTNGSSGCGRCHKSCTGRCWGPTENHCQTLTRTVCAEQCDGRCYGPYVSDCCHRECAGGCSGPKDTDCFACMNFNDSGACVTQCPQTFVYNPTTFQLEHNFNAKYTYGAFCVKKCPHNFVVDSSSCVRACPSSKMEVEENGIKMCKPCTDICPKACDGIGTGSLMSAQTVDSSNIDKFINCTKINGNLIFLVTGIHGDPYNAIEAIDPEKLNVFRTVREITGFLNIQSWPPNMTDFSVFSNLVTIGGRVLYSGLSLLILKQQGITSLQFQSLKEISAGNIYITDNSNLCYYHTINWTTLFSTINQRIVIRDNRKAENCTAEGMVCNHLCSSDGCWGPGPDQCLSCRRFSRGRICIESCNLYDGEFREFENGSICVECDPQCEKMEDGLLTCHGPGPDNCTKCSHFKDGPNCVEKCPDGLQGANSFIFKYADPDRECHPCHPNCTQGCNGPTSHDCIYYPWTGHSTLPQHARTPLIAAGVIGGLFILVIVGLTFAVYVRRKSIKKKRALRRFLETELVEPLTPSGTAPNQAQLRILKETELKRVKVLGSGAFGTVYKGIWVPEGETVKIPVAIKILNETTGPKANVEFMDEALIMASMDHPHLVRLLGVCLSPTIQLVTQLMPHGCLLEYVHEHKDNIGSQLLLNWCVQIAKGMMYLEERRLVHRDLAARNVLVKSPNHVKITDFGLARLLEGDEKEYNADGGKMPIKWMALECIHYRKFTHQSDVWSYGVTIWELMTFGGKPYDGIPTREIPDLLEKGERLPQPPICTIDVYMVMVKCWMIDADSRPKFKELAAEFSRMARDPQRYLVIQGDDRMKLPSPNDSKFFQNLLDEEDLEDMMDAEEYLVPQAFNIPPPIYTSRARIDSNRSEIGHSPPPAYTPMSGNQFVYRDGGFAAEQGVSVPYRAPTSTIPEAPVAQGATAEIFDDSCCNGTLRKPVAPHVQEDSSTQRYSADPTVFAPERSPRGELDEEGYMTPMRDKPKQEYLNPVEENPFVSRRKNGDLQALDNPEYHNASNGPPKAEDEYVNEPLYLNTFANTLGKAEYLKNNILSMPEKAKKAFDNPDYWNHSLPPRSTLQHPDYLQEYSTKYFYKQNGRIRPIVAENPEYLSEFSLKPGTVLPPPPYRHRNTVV

[9] = target: Receptor tyrosine-protein kinase erbB-4 (Homo sapiens) (UniProt Q15303); settings: at 1 µM
[10] = target: Tyrosine-protein kinase Fer (Homo sapiens) (UniProt P16591); settings: at 0.1 µM
[11] = target: Tyrosine-protein kinase Fer (Homo sapiens) (UniProt P16591); settings: at 1 µM
[12] = target: Tyrosine-protein kinase Fes/Fps (Homo sapiens) (UniProt P07332); settings: at 0.1 µM
Chain of Tyrosine-protein kinase Fes/Fps (Homo sapiens) (P07332 whole entry): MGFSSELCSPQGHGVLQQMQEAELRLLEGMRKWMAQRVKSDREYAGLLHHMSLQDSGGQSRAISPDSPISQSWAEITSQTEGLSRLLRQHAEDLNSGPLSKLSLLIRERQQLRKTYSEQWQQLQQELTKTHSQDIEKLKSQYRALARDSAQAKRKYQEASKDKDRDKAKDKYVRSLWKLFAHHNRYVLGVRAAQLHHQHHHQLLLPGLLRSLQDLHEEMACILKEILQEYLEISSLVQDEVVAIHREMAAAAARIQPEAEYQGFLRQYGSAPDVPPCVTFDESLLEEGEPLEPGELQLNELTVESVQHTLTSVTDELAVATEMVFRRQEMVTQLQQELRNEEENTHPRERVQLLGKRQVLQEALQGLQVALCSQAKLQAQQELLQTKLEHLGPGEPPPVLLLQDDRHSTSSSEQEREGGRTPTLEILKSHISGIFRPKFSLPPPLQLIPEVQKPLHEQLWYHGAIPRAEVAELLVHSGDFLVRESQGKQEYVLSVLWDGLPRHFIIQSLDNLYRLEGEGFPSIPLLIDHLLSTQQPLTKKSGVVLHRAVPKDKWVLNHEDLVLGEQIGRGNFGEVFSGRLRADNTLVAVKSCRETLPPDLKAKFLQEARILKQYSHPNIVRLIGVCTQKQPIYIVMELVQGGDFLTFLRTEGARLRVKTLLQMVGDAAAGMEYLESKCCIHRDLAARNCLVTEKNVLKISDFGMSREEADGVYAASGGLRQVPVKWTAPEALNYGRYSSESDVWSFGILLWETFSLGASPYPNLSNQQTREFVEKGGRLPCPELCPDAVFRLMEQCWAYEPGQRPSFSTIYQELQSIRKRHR

[13] = target: Tyrosine-protein kinase Fes/Fps (Homo sapiens) (UniProt P07332); settings: at 1 µM
[14] = target: Fibroblast growth factor receptor 1 (Homo sapiens) (UniProt P11362); settings: at 0.1 µM
[15] = target: Fibroblast growth factor receptor 1 (Homo sapiens) (UniProt P11362); settings: at 1 µM
[16] = target: Fibroblast growth factor receptor 2 (Homo sapiens) (UniProt P21802); settings: at 0.1 µM
[17] = target: Fibroblast growth factor receptor 2 (Homo sapiens) (UniProt P21802); settings: at 1 µM
[18] = target: Fibroblast growth factor receptor 3 (Homo sapiens) (UniProt P22607); settings: at 0.1 µM
Chain of Fibroblast growth factor receptor 3 (Homo sapiens) (P22607 23-806 limits assumed): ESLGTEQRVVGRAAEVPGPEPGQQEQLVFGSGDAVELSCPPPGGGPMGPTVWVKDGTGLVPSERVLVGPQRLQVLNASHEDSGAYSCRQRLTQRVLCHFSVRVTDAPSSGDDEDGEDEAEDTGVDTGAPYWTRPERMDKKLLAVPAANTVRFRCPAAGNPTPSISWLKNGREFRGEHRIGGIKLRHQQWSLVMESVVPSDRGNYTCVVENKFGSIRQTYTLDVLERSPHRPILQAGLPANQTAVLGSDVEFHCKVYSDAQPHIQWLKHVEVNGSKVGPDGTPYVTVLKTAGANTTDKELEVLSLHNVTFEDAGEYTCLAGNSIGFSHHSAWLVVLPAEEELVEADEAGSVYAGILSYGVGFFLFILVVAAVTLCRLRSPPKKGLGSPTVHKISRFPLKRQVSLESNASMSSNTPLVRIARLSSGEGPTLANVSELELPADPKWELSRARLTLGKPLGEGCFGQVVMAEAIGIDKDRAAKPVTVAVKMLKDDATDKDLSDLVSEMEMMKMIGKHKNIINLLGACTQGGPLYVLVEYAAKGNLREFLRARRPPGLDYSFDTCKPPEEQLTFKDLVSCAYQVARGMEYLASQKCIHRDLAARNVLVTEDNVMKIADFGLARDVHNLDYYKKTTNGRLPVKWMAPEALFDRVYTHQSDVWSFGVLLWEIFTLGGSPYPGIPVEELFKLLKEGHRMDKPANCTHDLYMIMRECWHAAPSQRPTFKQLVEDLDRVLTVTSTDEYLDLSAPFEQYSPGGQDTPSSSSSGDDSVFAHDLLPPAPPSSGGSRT

[19] = target: Fibroblast growth factor receptor 3 (Homo sapiens) (UniProt P22607); settings: at 1 µM
[20] = target: Fibroblast growth factor receptor 4 (Homo sapiens) (UniProt P22455); settings: at 0.1 µM;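 note: values are mean percent inhibition of FGFR4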
Chain of Fibroblast growth factor receptor 4 (Homo sapiens) (P22455 22-802 limits assumed): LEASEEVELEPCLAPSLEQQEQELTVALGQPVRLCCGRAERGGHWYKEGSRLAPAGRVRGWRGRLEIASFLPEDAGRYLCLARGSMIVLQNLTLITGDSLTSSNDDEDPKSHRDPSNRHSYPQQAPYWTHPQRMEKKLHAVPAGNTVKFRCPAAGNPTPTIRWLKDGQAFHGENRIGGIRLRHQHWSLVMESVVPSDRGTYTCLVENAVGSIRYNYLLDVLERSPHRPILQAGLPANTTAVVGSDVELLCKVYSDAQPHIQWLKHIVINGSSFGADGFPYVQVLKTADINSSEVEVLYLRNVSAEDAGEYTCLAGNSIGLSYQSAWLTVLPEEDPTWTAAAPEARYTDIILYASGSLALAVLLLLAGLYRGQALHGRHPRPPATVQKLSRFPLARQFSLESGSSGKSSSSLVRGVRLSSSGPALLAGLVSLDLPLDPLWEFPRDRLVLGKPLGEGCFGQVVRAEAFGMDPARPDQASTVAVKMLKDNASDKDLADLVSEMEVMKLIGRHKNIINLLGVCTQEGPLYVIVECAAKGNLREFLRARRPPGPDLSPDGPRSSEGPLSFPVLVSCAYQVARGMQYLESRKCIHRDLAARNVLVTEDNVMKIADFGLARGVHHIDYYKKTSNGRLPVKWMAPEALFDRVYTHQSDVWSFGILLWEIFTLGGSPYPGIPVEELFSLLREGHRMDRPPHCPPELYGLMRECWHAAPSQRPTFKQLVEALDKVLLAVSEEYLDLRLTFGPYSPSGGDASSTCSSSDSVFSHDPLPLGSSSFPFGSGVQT

## CCS(=O)(=O)c1ccc(OC)c(Nc2ncc(-c3cccc(-c4ccccc4F)c3)o2)c1
[1]
  inhibition: 11.9%
[2]
  inhibition: 2.15%
[3]
  inhibition: 0.93%
[4]
  inhibition: 0.78%
[5]
  inhibition: 8.8%
[6]
  inhibition: -0.34%
[7]
  inhibition: 2.22%
[8]
  inhibition: 5.89%
[9]
  inhibition: 15.2%
[10]
  inhibition: 0.83%
[11]
  inhibition: 2.29%
[12]
  inhibition: -0.07%
[13]
  inhibition: 0.23%
[14]
  inhibition: 6.92%
[15]
  inhibition: 40%
[16]
  inhibition: 29.3%
[17]
  inhibition: 60.6%
[18]
  inhibition: 29.3%
[19]
  inhibition: 65.5%
[20]
  inhibition: 3.01%

## O=C(NCC1CC1)c1ccc(-c2cccc(C(=O)NC3CC3)c2)cc1
[1]
  inhibition: 11.8%
[2]
  inhibition: 3.55%
[3]
  inhibition: 2.98%
[4]
  inhibition: 1.37%
[5]
  inhibition: 1.03%
[6]
  inhibition: -0.54%
[7]
  inhibition: 1.1%
[8]
  inhibition: 16.7%
[9]
  inhibition: 6.05%
[10]
  inhibition: 0.26%
[11]
  inhibition: -1.83%
[12]
  inhibition: 1.39%
[13]
  inhibition: 1.59%
[14]
  inhibition: 2.86%
[15]
  inhibition: 8.03%
[16]
  inhibition: 3.33%
[17]
  inhibition: 10.1%
[18]
  inhibition: 4.92%
[19]
  inhibition: 9.43%
[20]
  inhibition: -0.02%

## NC(=O)c1ccc(Oc2nccc(-c3c(-c4ccc(F)cc4)ncn3C3CCNCC3)n2)cc1
[1]
  inhibition: 4.72%
[2]
  inhibition: 4.03%
[3]
  inhibition: 3.75%
[4]
  inhibition: 3.7%
[5]
  inhibition: 3.09%
[6]
  inhibition: 3.73%
[7]
  inhibition: 3.35%
[8]
  inhibition: 5.71%
[9]
  inhibition: 8.73%
[10]
  inhibition: 7.08%
[11]
  inhibition: 10.6%
[12]
  inhibition: 4.82%
[13]
  inhibition: 4.5%
[14]
  inhibition: 5.23%
[15]
  inhibition: 8.19%
[16]
  inhibition: 11.3%
[17]
  inhibition: 8.04%
[18]
  inhibition: 11%
[19]
  inhibition: 6.64%
[20]
  inhibition: 5.18%

## NS(=O)(=O)c1ccc(Nc2cc(-c3ccc(O)c(F)c3)n[nH]2)cc1
[1]
  inhibition: -1.29%
[2]
  inhibition: -8.08%
[3]
  inhibition: -5.11%
[4]
  inhibition: -0.68%
[5]
  inhibition: -0.49%
[6]
  inhibition: -5.39%
[7]
  inhibition: -4.29%
[9]
  inhibition: -6.22%
[10]
  inhibition: 5.83%
[11]
  inhibition: 14.1%
[12]
  inhibition: -3.61%
[13]
  inhibition: -0.97%
[14]
  inhibition: -2.91%
[15]
  inhibition: 8.63%
[16]
  inhibition: -4.17%
[17]
  inhibition: 9.61%
[18]
  inhibition: 1.11%
[19]
  inhibition: 8.58%
[20]
  inhibition: 1.23%

## C/C(Nc1ccc(S(N)(=O)=O)cc1)=C1/C(=O)Nc2ccccc21
[1]
  inhibition: -0.51%
[2]
  inhibition: -3.87%
[3]
  inhibition: -3.57%
[4]
  inhibition: -2.17%
[5]
  inhibition: -2.22%
[6]
  inhibition: -3.56%
[7]
  inhibition: -3.5%
[8]
  inhibition: -5.37%
[9]
  inhibition: -8.14%
[10]
  inhibition: 0.46%
[11]
  inhibition: 10.5%
[12]
  inhibition: -2.91%
[13]
  inhibition: -3.39%
[14]
  inhibition: -4.77%
[15]
  inhibition: 6.33%
[16]
  inhibition: 0.2%
[17]
  inhibition: 21.1%
[18]
  inhibition: 0.94%
[19]
  inhibition: 21%
[20]
  inhibition: 1.73%

## COc1cc(Nc2ncc(-c3ccccc3)o2)cc(OC)c1OC
[1]
  inhibition: 5.83%
[2]
  inhibition: -5.87%
[3]
  inhibition: -2.19%
[4]
  inhibition: 1.05%
[5]
  inhibition: 3.25%
[6]
  inhibition: 0.87%
[7]
  inhibition: -1.74%
[8]
  inhibition: -4.19%
[9]
  inhibition: -2.66%
[10]
  inhibition: -1.48%
[11]
  inhibition: 2.66%
[12]
  inhibition: 0.68%
[13]
  inhibition: -1.45%
[14]
  inhibition: -3.33%
[15]
  inhibition: 8.79%
[16]
  inhibition: 4.47%
[17]
  inhibition: 27%
[18]
  inhibition: 1.69%
[19]
  inhibition: 16.6%
[20]
  inhibition: -0.19%

## CS(=O)(=O)CCNCc1cc(-c2cc3c(Nc4ccc(OCc5cccc(F)c5)c(Cl)c4)ncnc3s2)cs1
[1]
  inhibition: 7.92%
[2]
  inhibition: 0.62%
[3]
  inhibition: 4.6%
[4]
  inhibition: -0.19%
[5]
  inhibition: 2.96%
[6]
  inhibition: 3.61%
[7]
  inhibition: 60.2%
[8]
  inhibition: 22.7%
[9]
  inhibition: 76.7%
[10]
  inhibition: 2.65%
[11]
  inhibition: 7.65%
[12]
  inhibition: 4.73%
[13]
  inhibition: 5.27%
[14]
  inhibition: 5.5%
[15]
  inhibition: 3.17%
[16]
  inhibition: 7.79%
[17]
  inhibition: 8.79%
[18]
  inhibition: 6%
[19]
  inhibition: 6.34%
[20]
  inhibition: 5.68%

## COc1ccc(C2=C(N3CCc4ccccc43)C(=O)NC2=O)cc1
[1]
  inhibition: 11.3%
[2]
  inhibition: 3.73%
[3]
  inhibition: 6.05%
[4]
  inhibition: 3.74%
[5]
  inhibition: 4.2%
[6]
  inhibition: 4.12%
[7]
  inhibition: 2.07%
[8]
  inhibition: 8.75%
[9]
  inhibition: 12.9%
[10]
  inhibition: 5.39%
[11]
  inhibition: 4.91%
[12]
  inhibition: 3.03%
[13]
  inhibition: 5.04%
[14]
  inhibition: 4.17%
[15]
  inhibition: 8.02%
[16]
  inhibition: 4.11%
[17]
  inhibition: 6.4%
[18]
  inhibition: 8.71%
[19]
  inhibition: 8.26%
[20]
  inhibition: 2.43%
